Source: PubChem BioAssay
Glioma ERSR ind – inducers of ER stress response in human glioma cells | Potency, µM, hits mostly activators | U87-MG GRP78 promoter luciferase reporter, 16 h | 420,000 tested, 0.02% active | AID 602332; note: series mostly up to about 76 µM; nearly all actives have a fitted effect of over 35% in size
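ERSR induction read as luciferase luminescence (Bright-Glo, 10 min at room temperature) in stably transfected human U87-MG glioma cells exposed to compounds for 16 h, using GRP78 as sensor.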
DRD3 antagonist – blocks the human D3 dopamine receptor; P35462; D3R cells, DiscoveRx beta-arrestin luminescence, antagonist mode; active compounds read low; max response, negative = inhibition, %; 360,000 tested, 2.5% active; AID 652054; in the data active = max response below about -50%; inconclusive = no clear call, values can overlap the other calls
Target sequence (P35462 whole entry, looked up): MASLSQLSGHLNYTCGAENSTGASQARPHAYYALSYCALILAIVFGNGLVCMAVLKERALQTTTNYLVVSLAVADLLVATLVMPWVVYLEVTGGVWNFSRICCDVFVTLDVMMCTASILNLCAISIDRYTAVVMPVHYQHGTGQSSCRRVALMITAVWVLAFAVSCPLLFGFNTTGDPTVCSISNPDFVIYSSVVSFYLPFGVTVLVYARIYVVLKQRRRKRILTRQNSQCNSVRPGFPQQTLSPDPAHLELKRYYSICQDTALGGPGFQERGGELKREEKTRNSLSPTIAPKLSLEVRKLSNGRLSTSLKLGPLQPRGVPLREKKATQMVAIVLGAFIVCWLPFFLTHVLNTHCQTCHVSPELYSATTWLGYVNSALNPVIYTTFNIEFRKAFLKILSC
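Cells plated overnight at 1500 cells/well, then exposed to library compounds with dopamine controls for 90 minutes at 37 degrees C. DiscoveRx reagent added for 30–60 minutes at room temperature; luminescence read, quantitative HTS format.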
DRD3 agonist – activates the human D3 dopamine receptor; D3R DiscoveRx beta-arrestin cells, luminescence, 90 min; P35462; max activation, %; 410,000 tested, 0.58% active; in the data active = max activation above about 30%
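Agonist-mode cell screen: cells plated at 1500/well and incubated overnight at 37 °C, then exposed to library compounds for 90 min at 37 °C. Detection reagent was added for 30–60 min at room temperature, and luminescence was read.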
Nrf2 ARE act – activates Nrf2 signaling; AREc32 ARE-luciferase reporter (MCF7-derived line), luminescence, 24 h; Potency, µM (series often up to 46.1 µM), hits mostly activators; 410,000 tested, 0.31% active; note: nearly all actives have a fitted effect of over 65% in size
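AREc32_Fluc, 1000 cells/well, OPTI-MEM + 5% FBS, o/n 37 deg C 5% CO2; 23 nL cpd by pin tool, 24 hr; Steady-Glo 30 min RT, luminescence.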
Each line names hits and unclear results; the compound was inactive in the other large screens. Rows were chosen to be rich in hits. Some 3% of all compounds tested hit in one or more screens of this group. Unless noted, calls come from the whole dose curve; as a rule, active = well fitted curve in the direction sought with a large enough effect; inconclusive = small, poorly fitted or top-dose-only effect, or another doubt; inactive = no such curve, though single readings can be large; an effect the other way counts as inactive or inconclusive.

O=C(NCc1nnnn1-c1ccccc1)c1ccc2ccccc2c1	DRD3 agonist 105
Cc1cc(C)cc(N2C(=O)N(c3ccccc3C)C3CS(=O)(=O)CC32)c1 (centres undefined)	none
O=C(C1CCCN(Cc2cccc(F)c2)C1)N1CCCCC1 (centres undefined)	DRD3 antagonist -73.3
O=C(NCCCN1CCCC1)[C@H](CSCc1ccccc1)N1Cc2ccccc2C1=O	DRD3 antagonist -60
C/C(O)=C\c1nc2ccccc2oc1=O	Nrf2 ARE act 15.8µM
Nc1ncnc2c1ncn2COC(CO)CO	none (no result: DRD3 antagonist, DRD3 agonist, Nrf2 ARE act)
Cc1c(Cl)cccc1NC(=O)CCN1CCCCC1	DRD3 antagonist -58
O=C1/C(=C/c2cccs2)Cc2ccccc21	Nrf2 ARE act inconclusive
Cc1ccc(-n2ncc3c(N4CCN(c5ccccc5)CC4)ncnc32)c(C)c1	DRD3 agonist 36
CN1CCN(c2nc(-c3ccccc3)cc(C(F)(F)F)n2)CC1	DRD3 antagonist -70
Clc1cccc(CNc2ncnc3nc[nH]c23)c1	none (no result: DRD3 antagonist, DRD3 agonist, Nrf2 ARE act)
CC(=O)Nc1cc[n+](C(C)C(=O)c2ccc(Br)cc2)cc1 (centres undefined)	DRD3 antagonist -84
CC1CCc2nn(CC(=O)NCCCN3CCCC3=O)cc2C1 (centres undefined)	none
N#Cc1cc(C(=O)c2ccccc2O)cn(-c2nccs2)c1=O	Nrf2 ARE act 22µM
S=c1sc2c(Cl)ncnc2n1-c1ccccc1	DRD3 antagonist -61
CCOC(=O)c1[nH]c2ccccc2c1NC(=S)Nc1cccc(C)c1	DRD3 antagonist -52.8
Cc1nc(N2CCN(S(=O)(=O)c3ccc(Br)cc3)CC2)c2c(C)c(C)sc2n1	DRD3 antagonist -55
C=C(C)c1cccc(C(C)(C)NC(=O)NC2CCN(Cc3ccccc3)CC2)c1	DRD3 antagonist -76.8
C/C(O)=C(\C#N)c1nc2ccccc2[nH]1	none
CCCc1cc(C(=O)NNC(=S)NCC)c2ccccc2n1	DRD3 antagonist -56
O=c1[nH]c(/C(Cl)=C/c2cc(Cl)ccc2O)nc2cc(Cl)ccc12	Nrf2 ARE act 8.9µM
Cc1nc(NC(=O)C(Cl)Cl)sc1C(=O)N(C)C	none
Cc1nc2ccccc2c(=O)n1NS(C)(=O)=O	none
COc1ccc(-n2ncc(Cl)c(Cl)c2=O)cc1	DRD3 antagonist -74, Nrf2 ARE act inconclusive
CCC1(C2CCN(Cc3ccccc3Cl)CC2)NC(=O)N(CC2COc3ccccc3O2)C1=O (centres undefined)	none (no result: DRD3 antagonist, DRD3 agonist, Nrf2 ARE act)
COC(=O)c1ccc(C2C(C(C)=O)=C(C)Nc3ncnn32)cc1 (centres undefined)	DRD3 antagonist -74
O=C(NCc1ccc(F)cc1)C1CCC(CNS(=O)(=O)c2cccs2)CC1 (centres undefined)	none
OC(COc1ccc2cc(Br)ccc2c1)CN1CCCC1 (centres undefined)	none
CC(=O)Nc1ccc2c(c1)C(=Nc1ccccc1)c1ccccc1-2	Nrf2 ARE act 11µM
O=C(Cn1nc(Cc2cccnc2)c2ccccc2c1=O)N1CCN(c2ccccn2)CC1	none
Cc1ccc(N(C(=O)CCl)C(C(=O)NC2CCCCC2)c2cccnc2)cc1C (centres undefined)	DRD3 antagonist inconclusive, Nrf2 ARE act 14µM
COc1ccc(NS(=O)(=O)c2ccc(NS(=O)(=O)c3ccc4c(c3)OCCO4)cc2)cc1	none (no result: DRD3 antagonist)
O=C(Nc1ccccn1)c1ccc(C(=O)Nc2ccccn2)cc1	none
COc1ccc(Cl)cc1NS(=O)(=O)c1cccc(C(=O)NC2CCN(Cc3ccccc3)CC2)c1	DRD3 antagonist -104
COc1cc(NC(=S)Nc2cccc(Cl)c2Cl)c(OC)cc1Cl	none
COC(=O)c1cc(CNC(=O)c2ccc(N(C)C)cc2)cc(NC(=O)c2ccccc2Cl)c1	none (no result: DRD3 antagonist, DRD3 agonist, Nrf2 ARE act)
COCCCNCCCCSc1ccc(Cl)cc1	DRD3 antagonist inconclusive
COc1ccc(-c2nnc(SCC(=O)N3CCC(Cc4ccccc4)CC3)o2)cc1OC	DRD3 agonist 38
CC(=O)Nc1ccc(S(=O)(=O)Nc2nc3ccc([N+](=O)[O-])cc3s2)cc1	none
CCOC(=O)c1c(C)[nH]c(C)c1S(=O)(=O)N1CCC(C(=O)NCc2cccc(OC)c2)CC1	none (no result: DRD3 antagonist)
Cc1cnc(-n2ncc(C(=O)N(CCO)C(C)C)c2-c2cccs2)nc1-c1ccc(F)cc1	none (no result: DRD3 antagonist, DRD3 agonist, Nrf2 ARE act)
CC(=O)c1c(-c2ccccc2)[nH]c2ccccc12	none
